# Measured values taken from PubChem BioAssay.
# Values without a mark were called inactive. Active and inactive are the calls of the source.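 How the source made its calls, unless noted: active means growth inhibition above 50% at the single 2 µM test dose, taken to imply half-maximal potency below 2 µM; inactive means the rest.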
# Experiment: antimalarial activity against Dd2 strain (AID 2302);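 further: 0% = DMSO untreated growth and 100% = chloroquine plus artemisinin killed control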
# Conditions: P. falciparum Dd2 in RBCs, LDH growth readout, 72 h; at 2 µM; stronger effect = higher value
row,Structure (SMILES),growth inhibition
1,COc1ccc(Cn2c(Nc3cccc(C(F)(F)F)c3)nc3cc(C(=O)NCCN4CCCC4)cnc32)cc1Cl,31%
2,O=C(Nc1cccc(C(F)(F)F)c1)c1cc([N+](=O)[O-])cc2cn[nH]c12,69% (active)
3,CSc1nc2cc3c(cc2n1C(=O)c1ccc(C)cc1)OCCO3,-1%
4,COc1ccccc1-c1cccc(-c2cccc(NC(=O)c3ccc([N+](=O)[O-])o3)c2)n1,59% (active)
5,COc1ccc2ncc(C#N)c(CCN3CCC(NCc4cnc5c(c4)OCCO5)CC3)c2n1,24%
6,C[C@H](N[C@H]1CCCc2c1[nH]c1ccc(Br)cc21)c1ccccc1,95% (active)
7,CS(=O)(=O)n1c(CN2CCN(c3ncc(C(F)(F)F)cc3Cl)CC2)nc2ccccc21,59% (active)
8,O=C(COc1ccccc1)N(Cc1ccc(-c2ccc(CNC3Cc4ccccc4C3)cc2)cc1)C1CCNCC1,8%
9,CN(C)S(=O)(=O)c1ccc(Nc2nc(NCCC3C=NC=N3)nc3cc[nH]c(=O)c23)cc1 (stereo not given),63% (active)
10,COc1ccc2nccc([C@@H](O)CN3CCC(NCc4nc5c(OCc6ccccc6)cccc5[nH]4)CC3)c2c1,34%
11,COc1ccc2ncc(F)c(CCN3CCC(NCc4cc(C)c5c(c4)OCCO5)CC3)c2n1,67% (active)
12,C[C@H](Cc1ccc(OCCNC[C@H](O)c2cccc(Cl)c2)cc1)NC[C@H](O)c1ccc(Cl)c(Cl)c1,64% (active)
13,c1cc(CN2CCc3ccccc3CC2)cc(-c2c[nH]c3nc(NC4CCCC4)ncc23)c1,49%
14,CCSc1ccc(C)cc1CON1C(N)=NC(N)=NC1(C)C,96% (active)
15,Cc1ccc(S(=O)(=O)NC2=NC(C)(C)N(OCc3ccc(Cl)c(Cl)c3)C(N)=N2)cc1,-3%
16,CC(C)n1cc2c(ccc3nc(N)nc(N)c32)n1,-2%
17,CCN(CC)CCNc1nc(C=Cc2ccc(Cl)cc2)nc2cc3ccccc3cc12,99% (active)
18,Cc1cccc(C(=O)N2CCN(Cc3cccc(NC(=O)c4ccco4)c3)CC2)c1,79% (active)
19,CC1(CCN2CCC(c3c[nH]c4cnccc34)CC2)CCCc2c(Br)cccc2C1=O (stereo not given),66% (active)
20,CC(C)N(CC(=O)c1ccc(O)c(C(=O)O)c1)Cc1ccccc1,26%

row,Structure (SMILES),growth inhibition
1,O=C(COc1ccccc1Cc1ccccc1)Nc1cc(Cl)ccc1-n1cncn1,93% (active)
2,Cc1ccccc1C1CCN(c2ccc(C(=O)Nc3ccccc3)cn2)CC1,94% (active)
3,COc1ccc(CCNC(C)Cc2ccc(C(=O)Nc3ccc(CC(C)NCCc4cccc(Cl)c4)cc3)cc2)cc1 (stereo not given),89% (active)
4,CC1(C)N=C(N)N=C(N)N1OCC1CCCCC1,97% (active)
5,Cc1cc(N[C@@H](CC(C)C)C(=O)NCc2cccs2)nc(Nc2ccccc2)n1,57% (active)
6,COc1cc(Cc2cnc(N)nc2N)cc(OCCCCCC(N)=O)c1OC,-3%
7,CCn1ccc2c3c(N)nc(N)nc3ccc21,2%
8,COc1ccc(-c2ccc(NC(=O)c3ccc(C#N)cc3)cc2)cc1CN(C)CCN(C)C,58% (active)
9,COCCN1CCC(N(Cc2ccc(-c3ccc(OC(F)(F)F)cc3)cc2)C(=O)Cn2c(CCc3cccc(F)c3F)cc(=O)c3ccccc32)CC1,92% (active)
10,CC(C)CCN(Cc1cncn1Cc1ccccc1F)C(=O)c1cncc(-c2ccccc2)c1,3%
11,Nc1cccc(CNCc2ccc(-c3ccc(-c4nc5ccc(F)cc5[nH]4)s3)cc2)c1,93% (active)
12,CC(C)CC1c2[nH]c3ccccc3c(=O)c2CN1C(=O)OC(C)(C)C (stereo not given),96% (active)
13,Cc1cccc(CC(N)=NCCCCCCN=C(N)Cc2cccc(C)c2)c1,97% (active)
14,CN1CCN(c2ccnc3ccc(NC(=O)Nc4ccc(-c5ccccc5)cc4)cc23)CC1,41%
15,Cc1ccc2c(OCCN3CCC(Cc4ccc5c(c4)NC(=O)CO5)CC3)cc(F)cc2n1,21%
16,Cc1nn(-c2ccc(Cl)cc2)c2[nH]c(CN3CCN(c4cccc(Cl)c4)CC3)cc(=O)c12,98% (active)
17,CC(CN(C)C)C(=O)Nc1cccc(-c2ccc(-c3nc4ccccc4[nH]3)s2)c1 (stereo not given),47%
18,CN1CCN(CCCN(Cc2ccc(-c3cccc(CNCc4ccc5c(c4)OCO5)c3)cc2)C(=O)Nc2ccccc2)CC1,87% (active)
19,Cc1cnc(Nc2ccccc2)nc1N[C@@H](CCCN)C(=O)Nc1ccccc1,0%
20,CC(C)(C)SCC(O)Cn1c2ccc(Br)cc2c2cc(Br)ccc21 (stereo not given),79% (active)

# Experiment: HepG2 cytotoxicity, primary screen, cytotoxicity control for P. falciparum antimalarial project, cell-based, ATP luminescence (AID 2303;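 active means inhibition above 50%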;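 further: 0% = DMSO wells and 100% = digitonin-killed cells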)
# Conditions: HepG2 viability, 24-48 h, at 10 µM, stronger effect = higher value
row,Structure (SMILES),inhibition
1,COc1ccc(Cn2c(Nc3cccc(C(F)(F)F)c3)nc3cc(C(=O)NCCN4CCCC4)cnc32)cc1Cl,10%
2,O=C(Nc1cccc(C(F)(F)F)c1)c1cc([N+](=O)[O-])cc2cn[nH]c12,60% (active)
3,CSc1nc2cc3c(cc2n1C(=O)c1ccc(C)cc1)OCCO3,-6%
4,COc1ccccc1-c1cccc(-c2cccc(NC(=O)c3ccc([N+](=O)[O-])o3)c2)n1,78% (active)
5,COc1ccc2ncc(C#N)c(CCN3CCC(NCc4cnc5c(c4)OCCO5)CC3)c2n1,3%
6,C[C@H](N[C@H]1CCCc2c1[nH]c1ccc(Br)cc21)c1ccccc1,58% (active)
7,CS(=O)(=O)n1c(CN2CCN(c3ncc(C(F)(F)F)cc3Cl)CC2)nc2ccccc21,-2%
8,O=C(COc1ccccc1)N(Cc1ccc(-c2ccc(CNC3Cc4ccccc4C3)cc2)cc1)C1CCNCC1,26%
9,CN(C)S(=O)(=O)c1ccc(Nc2nc(NCCC3C=NC=N3)nc3cc[nH]c(=O)c23)cc1 (stereo not given),8%
10,COc1ccc2nccc([C@@H](O)CN3CCC(NCc4nc5c(OCc6ccccc6)cccc5[nH]4)CC3)c2c1,6%
11,COc1ccc2ncc(F)c(CCN3CCC(NCc4cc(C)c5c(c4)OCCO5)CC3)c2n1,20%
12,C[C@H](Cc1ccc(OCCNC[C@H](O)c2cccc(Cl)c2)cc1)NC[C@H](O)c1ccc(Cl)c(Cl)c1,69% (active)
13,c1cc(CN2CCc3ccccc3CC2)cc(-c2c[nH]c3nc(NC4CCCC4)ncc23)c1,31%
14,CCSc1ccc(C)cc1CON1C(N)=NC(N)=NC1(C)C,66% (active)
15,Cc1ccc(S(=O)(=O)NC2=NC(C)(C)N(OCc3ccc(Cl)c(Cl)c3)C(N)=N2)cc1,-5%
16,CC(C)n1cc2c(ccc3nc(N)nc(N)c32)n1,65% (active)
17,CCN(CC)CCNc1nc(C=Cc2ccc(Cl)cc2)nc2cc3ccccc3cc12,83% (active)
18,Cc1cccc(C(=O)N2CCN(Cc3cccc(NC(=O)c4ccco4)c3)CC2)c1,7%
19,CC1(CCN2CCC(c3c[nH]c4cnccc34)CC2)CCCc2c(Br)cccc2C1=O (stereo not given),14%
20,CC(C)N(CC(=O)c1ccc(O)c(C(=O)O)c1)Cc1ccccc1,-7%

row,Structure (SMILES),inhibition
1,O=C(COc1ccccc1Cc1ccccc1)Nc1cc(Cl)ccc1-n1cncn1,5%
2,Cc1ccccc1C1CCN(c2ccc(C(=O)Nc3ccccc3)cn2)CC1,53% (active)
3,COc1ccc(CCNC(C)Cc2ccc(C(=O)Nc3ccc(CC(C)NCCc4cccc(Cl)c4)cc3)cc2)cc1 (stereo not given),99% (active)
4,CC1(C)N=C(N)N=C(N)N1OCC1CCCCC1,67% (active)
5,Cc1cc(N[C@@H](CC(C)C)C(=O)NCc2cccs2)nc(Nc2ccccc2)n1,18%
6,COc1cc(Cc2cnc(N)nc2N)cc(OCCCCCC(N)=O)c1OC,-33%
7,CCn1ccc2c3c(N)nc(N)nc3ccc21,61% (active)
8,COc1ccc(-c2ccc(NC(=O)c3ccc(C#N)cc3)cc2)cc1CN(C)CCN(C)C,28%
9,COCCN1CCC(N(Cc2ccc(-c3ccc(OC(F)(F)F)cc3)cc2)C(=O)Cn2c(CCc3cccc(F)c3F)cc(=O)c3ccccc32)CC1,100% (active)
10,CC(C)CCN(Cc1cncn1Cc1ccccc1F)C(=O)c1cncc(-c2ccccc2)c1,1%
11,Nc1cccc(CNCc2ccc(-c3ccc(-c4nc5ccc(F)cc5[nH]4)s3)cc2)c1,12%
12,CC(C)CC1c2[nH]c3ccccc3c(=O)c2CN1C(=O)OC(C)(C)C (stereo not given),2%
13,Cc1cccc(CC(N)=NCCCCCCN=C(N)Cc2cccc(C)c2)c1,12%
14,CN1CCN(c2ccnc3ccc(NC(=O)Nc4ccc(-c5ccccc5)cc4)cc23)CC1,-10%
15,Cc1ccc2c(OCCN3CCC(Cc4ccc5c(c4)NC(=O)CO5)CC3)cc(F)cc2n1,24%
16,Cc1nn(-c2ccc(Cl)cc2)c2[nH]c(CN3CCN(c4cccc(Cl)c4)CC3)cc(=O)c12,0%
17,CC(CN(C)C)C(=O)Nc1cccc(-c2ccc(-c3nc4ccccc4[nH]3)s2)c1 (stereo not given),13%
18,CN1CCN(CCCN(Cc2ccc(-c3cccc(CNCc4ccc5c(c4)OCO5)c3)cc2)C(=O)Nc2ccccc2)CC1,51% (active)
19,Cc1cnc(Nc2ccccc2)nc1N[C@@H](CCCN)C(=O)Nc1ccccc1,-2%
20,CC(C)(C)SCC(O)Cn1c2ccc(Br)cc2c2cc(Br)ccc21 (stereo not given),4%
